From PubChem
DAX1 inh-1 = NR0B1 (DAX1) inhibition. 340,000 tested, 0.99% active. HEK293 Gal4-DAX1 luciferase reporter, luminescence. inhibition, % at 6.75 µM. P51843;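 active = inhibition above the mean over all tested compounds plus 3 SD, cut at about 4.2% in these data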;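 also: 0% = DAX1-transfected cells with DMSO and 100% = empty-vector control cells with DMSO; inhibition shows as a rise in luminescence from relieved DAX1 repression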
Target sequence (P51843 207-470 limits assumed): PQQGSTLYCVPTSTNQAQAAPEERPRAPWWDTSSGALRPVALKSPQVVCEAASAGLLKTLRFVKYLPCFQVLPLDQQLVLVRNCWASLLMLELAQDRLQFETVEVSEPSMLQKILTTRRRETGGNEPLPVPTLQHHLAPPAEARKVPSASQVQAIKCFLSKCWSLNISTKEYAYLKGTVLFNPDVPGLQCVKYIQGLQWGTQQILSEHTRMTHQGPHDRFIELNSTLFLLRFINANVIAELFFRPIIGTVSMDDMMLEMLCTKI
hcDAF-12 act = activators of H. contortus DAF-12 nuclear receptor; 370,000 tested, 1.4% active; activation, % at 6.8 µM; HEK293 hcDAF-12 lit1-tk-luc reporter, luminescence; 0% DMSO, 100% Δ7-dafachronic acid;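 active = activation above the mean of all tested compounds plus 3 SD, cut at about 5.5% in these data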;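 also: 100% = response to 3 µM Δ7-dafachronic acid high control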
hgDAF-12 ag = activates the H. glycines DAF-12 receptor ligand-binding domain; activation, % at 6.8 µM; AID 687014; HEK293 GAL4-hgDAF12 UAS-luciferase reporter, agonist luminescence; normalized to butyrate control; 370,000 tested, 1.8% active;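 active = activation above a cutoff set at the mean of all screened compounds plus 3 SD, cut at about 10% in these data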;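 also: 0% = DMSO wells and 100% = sodium butyrate wells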
ssDAF12 agonist = S. stercoralis DAF-12 activation, primary screen; AID 652126; HEK293 ssDAF-12/GRIP1 lit1-tk-luc reporter, luminescence; % of 3 µM dafachronic acid response; 370,000 tested, 1% active; activation, % at 6.8 µM;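 active = activation above the mean over all tested compounds plus 3 SD, cut at about 0.9% in these data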;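 also: 0% = DMSO-only wells and 100% = 3 µM delta7-dafachronic acid wells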
DAX1 inh-2 = inhibitors of DAX1 repression of SF-1 activated StAR promoter; HEK293T StAR-luciferase reporter, SF-1/DAX-1 repression relief; inhibition, % at 6.8 µM; 370,000 tested, 1.1% active; AID 652010;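 active = inhibition above the mean over all tested compounds plus 3 SD, cut at about 3.6% in these data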;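 also: 0% = DAX-1 cells with DMSO and 100% = cells lacking DAX-1 with DMSO; higher inhibition means more luminescence from relief of DAX-1 repression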
SMARCA2 act = SMARCA2 function activation, primary screen | MG213 cells, MMTV-luciferase reporter, dexamethasone, overnight | activation, % at 9.1 µM | 370,000 tested, 1% active | AID 652017; in the data active = activation above about 7.8%;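 also: 0% = vehicle wells and 100% = reference activator wells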
SMARCA2 conf = confirmation of SMARCA2 (BRM) function activators; shares compounds with SMARCA2 act; MG213 cells, MMTV-luciferase with dexamethasone, luminescence, overnight; MG213 cells expressing E1A, Rb sequestered; DMSO wells 0%, reference activator 100%; activation, % at 9.1 µM; 3,500 tested, 30% active; AID 652260;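 active = activation above its plate's cutoff, the mean activation of tested wells plus 3 SD, cut at about 7.9% in these data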
VP16 Luc act = GAL4-VP16 reporter activation counter-screen | HEK293 GAL4-VP16 pG5luc reporter, luciferase luminescence; scaled: DMSO wells 0%, SAHA wells 100% | activation, % at 9.1 µM | 3,500 tested, 41% active | shares compounds with SMARCA2 act;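 active = activation above the solvent-only control well mean plus 3 SD, averaged across control plates, cut at about 5.2% in these data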
* hit, by the source's call; . = no result given. Shown are actives, neighbours in structure and some others; about 4.8% of the full set was active somewhere.

SMILES	DAX1 inh-1	hcDAF-12 act	hgDAF-12 ag	ssDAF12 agonist	DAX1 inh-2	SMARCA2 act	SMARCA2 conf	VP16 Luc act
Cc1ccc2nc3c(cc(C(=O)NCC4CCCO4)c(=N)n3C3CCCC3)c(=O)n2c1 (configuration not stated)	0	-1	3	-1	0	8.8*	-1	1
O=C1CCCCC1Sc1nnc(Nc2ccccc2)s1 (configuration not stated)	4	1	11*	-1	2	8.8*	1	7.7*
O=C(NCCc1csc(-c2ccccc2)n1)c1c(F)cccc1F	-1	-1	2	-1	0	-2	.	.
Cc1cc(C)cc(NC(=O)CCN2CC(C)OC(C)C2)c1 (configuration not stated)	-1	-1	-1	-1	0	8.4*	-3	2
O=C(Nc1ccc(F)cc1)OCCN1C(=O)CCC12CCC(c1ccccc1)CC2 (configuration not stated)	.	-1	-4	-1	0	-3	.	.
C#CCNC(=O)C[C@@H]1C(=O)N(Cc2ccc(OC)cc2)/C2=C/CCCCC[C@@]21C(=O)OCC	.	-1	-2	-2	-1	-4	.	.
Cc1ccc(C(=O)O/N=C(\N)Cc2cccs2)cc1[N+](=O)[O-]	0	2	8	0	1	8.2*	3	3
O=c1[nH]c(/C=C/c2ccc(Br)cc2)nc2ccccc12	3	1	6	-1	1	3	.	.
COc1cccc(NC(=O)c2ccc3nsnc3c2)c1	0	3	9	1	1	8.1*	4	10*
COc1ccc(-n2cc(COC(=O)NCCc3ccccc3)nn2)cc1	.	-1	0	0	0	-2	.	.
CCCCN1CCS(=O)(=O)N(Cc2ccc(Cl)cc2)C(C(=O)OC)C1 (configuration not stated)	.	-3	-1	-1	-1	-3	.	.
CCOC(=O)c1c(NC(C)=O)sc2c(OCC(O)CNC(C)(C)C)c(Br)ccc12 (configuration not stated)	0	1	-3	-1	0	11*	8.7*	2
C#CCCN([C@H](C(=O)OC)C(C)C)S(=O)(=O)c1ccccc1Br	.	-3	1	-1	-1	-4	.	.
COC(=O)[C@]12C[C@H](CC(=O)NCc3ccc(C)o3)C(=O)N(CCc3ccc(OC)c(OC)c3)C1=C[C@H](C(C)(C)C)O[C@@H]2C	.	-2	-1	-1	-1	-1	.	.
Cc1ccc(O)c(NC(=O)C2CCCN2C(=O)OCc2ccccc2)c1 (configuration not stated)	0	3	-2	-1	0	9.6*	-1	1
COC(=O)[C@]12C[C@H](CC(=O)NCc3cccc(C(F)(F)F)c3)C(=O)N(Cc3cccc4ccccc34)C1=C[C@H](C(C)(C)C)O[C@@H]2C	.	1	-2	-1	-1	-3	.	.
Cc1ncc([N+](=O)[O-])n1Cc1ccccc1	1	-1	2	-2	0	-1	.	.
CC1(C)C(=O)Nc2ccccc2N1C(=O)Cn1ncc(Cl)c(Cl)c1=O	2	1	-2	-1	0	19*	23*	0
CCCCc1c(-c2ccccc2OC)ncn1Cc1cccc(C)c1	.	0	-2	-1	0	-5	.	.
COc1ccc(C2C(CC(=O)O)=C(Nc3ccccc3)C(=O)N2c2ccccc2)cc1 (configuration not stated)	1	1	4	-1	2	4	.	.
Cn1nc(N)c2ncc(-c3ccc(Cl)cc3)nc21	4	1	11*	-1	1	9.1*	8.9*	7.7*
CC[C@H](C)C(=O)O[C@H]1CCC=C2C=C[C@H](C)[C@H](CC[C@@H]3C[C@@H](O)CC(=O)O3)[C@H]21	0	-2	1	-1	3.9*	11*	3	5
CC(C)=CCC[C@@]1(C(=O)O)[C@@H]2C/C=C(\C)CC/C=C(\C)CC[C@H]1[C@]1(CC2)CO1	.	1	-3	-1	0	-1	.	.
C/C(=N\NC(=O)c1cc2c(s1)CCC(C)C2)c1ccncc1 (configuration not stated)	-1	-2	2	-2	0	0	.	.
Cc1ccc(-c2cc(C(=O)N=Nc3c(O)[nH]c4ccccc34)[nH]n2)cc1C	.	-4	0	-1	1	-3	.	.
SMILES	DAX1 inh-1	hcDAF-12 act	hgDAF-12 ag	ssDAF12 agonist	DAX1 inh-2	SMARCA2 act	SMARCA2 conf	VP16 Luc act
COc1ccc(CCN2CC(C(=O)NCCc3ccccc3)CC2=O)cc1OC (configuration not stated)	0	2	3	-1	1	8.7*	3	3
COc1ccc(-c2cnc3c(NC=O)cc(-c4cc(OC)c(OC)c(OC)c4)cn23)cc1OC	.	-5	0	-2	-2	15*	24*	9.4*
CCCc1cc2c(=O)c(-c3ccccn3)coc2cc1OC	1	0	3	-1	1	11*	18*	6.2*
CC(CCc1ccccc1)NC(=O)C(=O)Nc1ccccc1 (configuration not stated)	-1	1	8	0	2	8.9*	11*	9.8*
CCOC(=O)C1(Cc2cccc(OC)c2)CCCN(C(=O)CCc2cccnc2)C1 (configuration not stated)	4	0	12*	-1	0	9.3*	7	7.9*
COC(=O)/C(=C\c1c[nH]c2ccccc12)NC(C)=O	1	3	-1	0	0	-3	.	.
COc1ccc(S(=O)(=O)Cc2ccc(C(=O)NC3CCC(C)CC3)o2)cc1 (configuration not stated)	1	3	1	-1	0	-2	.	.
O=C(NCc1ccccc1)[C@H]1CCCN1C(=O)[C@H]1CCCN1C(=O)c1ccc(F)cc1F	.	-1	1	0	1	-1	.	.
O=C(Nc1ccc(F)cc1)c1ccc2snnc2c1	-1	3	3	0	0	2	.	.
O=C(N[C@H](Cc1ccccc1)C(=O)NCC1CCCO1)[C@H]1O[C@@H](n2ccc(=O)[nH]c2=O)[C@H](O)[C@@H]1O (some centres not stated)	.	1	3	-1	1	3	.	.
COc1cccc(NC(=O)c2nn(C)cc2Br)c1	1	0	4	-1	0	8.0*	4	3
COc1ccc(C(=O)Nc2nnc(SCC(=O)NC3CC3)s2)cc1	2	0	11*	0	1	8.2*	7	13*
Cc1ccc(CSc2nn3c(=O)c(C)nnc3s2)cc1	2	1	1	-1	0	8.6*	2	1
COc1ccc(C(C)(C)C)cc1NC(=O)c1ccoc1C	0	-2	0	-1	-1	-1	.	.
CN1CCC(=NNC(=O)C(=O)NC(C)(C)C)CC1	1	1	3	-1	0	1	.	.
COc1ccc(N2CCN(C(=O)c3cc(=O)c4ccc(C)cc4o3)CC2)cc1	3	1	-1	-1	0	12*	3	1
Cn1cc(S(=O)(=O)Cc2ccc(F)cc2)c2ccccc21	1	-1	-5	-2	0	8.2*	-3	0
